p97 ATPase inh – inhibitors of human p97 ATPase, primary screen, biochemical | AID 1481, 2009 | Transitional endoplasmic reticulum ATPase (Homo sapiens), P55072 | 0.42% of 220,000 active | inhibition, % at 8 µM | recombinant p97 ATPase, Kinase-Glo ATP luminescence, 3 h; in the data active means inhibition above about 15%;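 further: 0% = DMSO vehicle and 100% = wells lacking enzyme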
LYPLA2 counter – LYPLA2 inhibitors, primary screen, counter-screen for PME1 inhibitor project, biochemical, fluorescence polarization, FP-Rh probe ABPP | inhibition, % at 5.9 µM | 0.38% of 320,000 active | recombinant LYPLA2 | AID 2177, 2009;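 active means inhibition above the screen-wide mean plus 3 SD, limit set per campaign, cut at about 26% in these data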;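 further: 0% = LYPLA2 with DMSO and 100% = wells lacking LYPLA2 enzyme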
LYPLA1 inh – LYPLA1 inhibitors, primary screen, counter-screen for PME1 inhibitor project, biochemical, fluorescence polarization, FP-Rh probe ABPP; recombinant LYPLA1; inhibition, % at 5.9 µM; 0.16% of 320,000 active; AID 2174, 2009;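 active means inhibition above the mean of all tested compounds plus 3 SD, set per campaign, cut at about 14% in these data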;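 further: inhibitors block serine hydrolase probe labeling of LYPLA1 so polarization falls; 0% = enzyme with DMSO and 100% = wells lacking LYPLA1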
Target sequence (O75608 whole entry, looked up): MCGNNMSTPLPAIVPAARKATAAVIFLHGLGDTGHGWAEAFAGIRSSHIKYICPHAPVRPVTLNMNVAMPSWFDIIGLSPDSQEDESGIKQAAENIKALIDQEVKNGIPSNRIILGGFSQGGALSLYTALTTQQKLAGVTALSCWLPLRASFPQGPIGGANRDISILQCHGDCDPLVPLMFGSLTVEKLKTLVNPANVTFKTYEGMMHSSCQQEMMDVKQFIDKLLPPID
Redox H2O2 prof – compounds producing H2O2 with reducing agent – biochemical, NIH compound library profiling, artefact control for MLSCN library redox annotation, primary screen; DTT-dependent redox cycling H2O2, phenol red/HRP absorbance; 100% = 100 µM peroxide control, 0% = buffer; activation, % at 10 µM; 0.03% of 200,000 active;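 active means activation of at least 50% relative to the plate's high and low controls in the primary single-dose screen; inactive means activation below 50%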;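 further: compound incubated with DTT at 0.8 mM final as the reducing agent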
LYPLA2 confirm – LYPLA2 inhibitors, retest, confirmation, counter-screen for PME1 inhibitor project, biochemical, fluorescence polarization, FP-Rh probe ABPP; shares compounds with LYPLA2 counter; recombinant LYPLA2; inhibition, % at 5.9 µM; 72% of 1,100 active; AID 2232, 2010;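 active means mean inhibition across replicates above the hit cutoff set in the primary screen, cut at about 26% in these data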;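 further: blocked labeling of the enzyme by serine hydrolase FP-Rh probe lowers polarization; 0% = enzyme with DMSO and 100% = wells lacking LYPLA2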
LYPLA2 ABPP – LYPLA2 inhibitors in proteome, late-stage follow-up, gel-based competitive ABPP, fluorescence, assay provider; shares compounds with LYPLA2 counter; rhLYPLA2 in mouse brain proteome, gel ABPP FP-Rh; inhibition, % at 20 µM; 30% of 150 active; AID 652029, 2013;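 active means inhibition of LYPLA2 enzyme probe labeling above about 50%, limit read from the data; inactive means inhibition below that limit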;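 further: loss of FP-Rh probe labeling of the LYPLA2 gel band measured as band density; 0% = DMSO only control band and 100% = blank gel background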
An asterisk follows results filed as active. This is a sample that favours compounds with a hit; in the whole collection about 0.74% have one here.

COc1ccc(OC)c(-c2cc(C(=O)Nc3c(C)nn(Cc4ccccc4)c3C)no2)c1 was read as p97 ATPase inh 6, LYPLA2 counter 61*, LYPLA1 inh 12, Redox H2O2 prof 0, LYPLA2 confirm 66* and LYPLA2 ABPP 64*.
For Cc1cc(C)c(C#N)c(SCc2[nH]nc3c2C(c2ccc(F)cc2)C(C#N)=C(N)O3)n1 (centres undefined) the results were p97 ATPase inh 2, LYPLA2 counter 40*, LYPLA1 inh -2, Redox H2O2 prof -1 and LYPLA2 confirm 36*.
`Cc1ccc(C(=O)N2CCN(c3ccc(NC(=O)c4cccnc4Cl)cc3)CC2)cc1` gave LYPLA2 counter 49*, LYPLA1 inh 5, LYPLA2 confirm 57* and LYPLA2 ABPP 38.
For O=C(/C=C/c1ccccc1)Nc1cccc(S(=O)(=O)Nc2ccccc2F)c1 the results were p97 ATPase inh 2, LYPLA2 counter -12, LYPLA1 inh -10 and Redox H2O2 prof -1.
Screening COc1cc(N)c(Cl)cc1C(=O)N[C@H]1CCN(CCCOc2ccc(F)cc2)C[C@H]1OC returned LYPLA2 counter 27*, LYPLA1 inh 14 and LYPLA2 confirm 31*.
For O=C1c2cc(CO)cc(O)c2C(=O)c2c(O[C@@H]3OC(CO)[C@@H](O)[C@@H](O)[C@@H]3O)cccc21 (some centres undefined) the results were LYPLA2 counter 6 and LYPLA1 inh 3.
`CCn1c(=O)cc(OCC(=O)N2CCN(c3cccc(C(F)(F)F)c3)CC2)c2ccccc21` gave p97 ATPase inh 2, LYPLA2 counter 51*, LYPLA1 inh 7, Redox H2O2 prof -1 and LYPLA2 confirm 47*.
Screening CC(=O)N(C(C)=O)S(=O)(=O)c1ccc(N=NN2CCCCC2)cc1 returned p97 ATPase inh 5, LYPLA2 counter 12, LYPLA1 inh -1 and Redox H2O2 prof 0.
For COc1ccc(/C=C2\Sc3ccc(C(=O)NCc4cccnc4)cc3N(C)C2=O)cc1OC the results were p97 ATPase inh 2, LYPLA2 counter 28*, LYPLA1 inh 7, Redox H2O2 prof -1 and LYPLA2 confirm 13.
O=C(CCNC(=O)c1ccccc1Cl)Nc1nc(-c2ccccc2Cl)cs1 was read as p97 ATPase inh -2, LYPLA2 counter -2, LYPLA1 inh -7 and Redox H2O2 prof 0.
`NC(=O)[C@@H]1CCCNc2c(I)cc([N+](=O)[O-])cc2C(=O)N[C@@H](CO)C(=O)N[C@@H](Cc2ccc(O)cc2)C(=O)N1` gave p97 ATPase inh 6, LYPLA2 counter -6, LYPLA1 inh -2 and Redox H2O2 prof 1.
COc1ccc(N2CCN(C(=O)CSc3nc4[nH]ncc4c(=O)n3-c3ccc(Br)cc3)CC2)cc1 was read as p97 ATPase inh 9, LYPLA2 counter 47*, LYPLA1 inh 12, Redox H2O2 prof 0 and LYPLA2 confirm 42*.
`O=C(NCCCN1CCN(c2cccc(Cl)c2)CC1)c1cccc(N2CCCC2=O)c1` gave p97 ATPase inh -1, LYPLA2 counter 27*, LYPLA1 inh 6, Redox H2O2 prof -3 and LYPLA2 confirm 33*.
For Cn1ccnc1C(=O)c1cc(SCC(=O)NCc2ccccc2)nc2ccccc12 the results were p97 ATPase inh 0, LYPLA2 counter -5, LYPLA1 inh -2 and Redox H2O2 prof -1.
Screening Cc1nc2scc(C)n2c(=O)c1S(=O)(=O)Nc1ccc(OC(F)(F)F)cc1 returned LYPLA2 counter 2 and LYPLA1 inh 2.
`COCCCNC(=S)Nc1cccc(S(=O)(=O)NC2=NCCC2)c1` gave p97 ATPase inh 2, LYPLA2 counter 1, LYPLA1 inh 2 and Redox H2O2 prof -2.
`O=C(OCCOc1cccc(Cl)c1)c1cc(S(=O)(=O)N2CCCCC2)ccc1N1CCOCC1` gave LYPLA2 counter 53*, LYPLA1 inh 13 and LYPLA2 confirm 58*.
S=c1[nH]nc(C2CCCCC2)n1Cc1ccccc1 was read as p97 ATPase inh 4, LYPLA2 counter -1, LYPLA1 inh 2 and Redox H2O2 prof 0.
